From PubChem BioAssay
In the library only some 2.8% were active in any assay of this set; here they are far more common.
Pol eta inh-1: qHTS for Inhibitors of Polymerase Eta; Potency, µM (titrated, usually from 114 µM), without a hit: at the highest dose activity change, negative = inhibition, most hits filed as inhibitors; 1.2% of 390,000 active; DNA polymerase eta (Homo sapiens), Q9Y253; recombinant Pol eta, fluorescent DNA replication assay; AID 588591, 2011; also: potency is read from the fitted curve at half-maximal effect; % is scaled to controls: 0 for no effect and ±100 for the full control effect
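Pol eta (10 nM) was preincubated with compounds for 15 min at room temperature, after which fluorescent replication substrate (50 nM final) was added to start the reaction. Fluorescence was read kinetically at 0 and 10 min.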
Pol iota inh: qHTS for Inhibitors of Polymerase Iota; DNA polymerase iota (Homo sapiens), Q9UNA4; Pol iota fluorescent replication assay, 10 min; Potency, µM (series often up to 115 µM), for inactives: at the top dose activity, negative = inhibition, usual class: inhibitors; 1% of 390,000 active; AID 588590, 2011; also: potency is read from the fitted curve at half-maximal effect
Target sequence (Q9UNA4 whole entry, looked up): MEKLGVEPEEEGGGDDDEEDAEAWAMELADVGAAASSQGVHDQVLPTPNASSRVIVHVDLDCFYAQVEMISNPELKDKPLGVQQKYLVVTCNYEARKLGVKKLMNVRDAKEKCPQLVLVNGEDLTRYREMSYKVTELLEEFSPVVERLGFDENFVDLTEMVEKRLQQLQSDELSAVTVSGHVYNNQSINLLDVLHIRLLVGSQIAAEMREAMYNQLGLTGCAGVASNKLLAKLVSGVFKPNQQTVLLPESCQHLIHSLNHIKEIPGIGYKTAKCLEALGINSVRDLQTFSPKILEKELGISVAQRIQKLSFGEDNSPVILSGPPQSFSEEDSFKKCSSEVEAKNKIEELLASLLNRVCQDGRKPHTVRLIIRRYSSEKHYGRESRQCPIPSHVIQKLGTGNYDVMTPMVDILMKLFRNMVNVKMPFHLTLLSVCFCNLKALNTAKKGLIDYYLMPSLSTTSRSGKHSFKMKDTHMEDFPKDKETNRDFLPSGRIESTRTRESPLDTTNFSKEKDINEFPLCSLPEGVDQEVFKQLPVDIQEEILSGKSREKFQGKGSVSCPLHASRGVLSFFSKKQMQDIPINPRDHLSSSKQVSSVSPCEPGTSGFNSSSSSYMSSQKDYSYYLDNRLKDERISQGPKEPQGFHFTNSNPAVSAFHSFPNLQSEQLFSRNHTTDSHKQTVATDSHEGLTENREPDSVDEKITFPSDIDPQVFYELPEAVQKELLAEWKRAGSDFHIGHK
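Pol iota at 10 nM preincubated 15 min with compounds at room temperature; reaction started with fluorescent substrate, 50 nM final. Fluorescence read kinetically at 0 and 10 min; buffer-only wells as negative control.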
PI5P4K alpha inh: qHTS for Inhibitors of phosphatidylinositol 5-phosphate 4-kinase (PI5P4K). 1.2% of 330,000 active. max response, %. PI5P4Kalpha enzyme, ADP-Glo luminescence, 60 min; active compounds read low; active = max response of -50% or lower; inconclusive = between -30% and -50%; inactive = -30% or higher; also: value at the top dose of about 77 µM; % is scaled to controls: 0 for no effect and ±100 for the full control effect
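PI5P4Kalpha ADP-Glo assay; 5 microM ATP final; 60 min RT reaction; HEPES pH 7.4/EGTA/CHAPS, 5% DMSO; controls lacking substrate or enzyme; luminescent end-point.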
WRN inhibitor: qHTS for Inhibitors of WRN Helicase | Bifunctional 3'-5' exonuclease/ATP-dependent helicase WRN (Homo sapiens), Q14191 | WRN helicase unwinding, fluorescent forked duplex, kinetic | Potency, µM (top dose mostly 114 µM), without a hit: top-dose activity change, negative = inhibition, actives largely listed as inhibitors | 0.46% of 360,000 active; also: potency is read from the fitted curve at half-maximal effect; % is scaled to controls: 0 for no effect and ±100 for the full control effect; nearly all actives have a fitted effect of over 55% in size
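Enzyme (20 nM final) and test compound sit together 15 min at room temperature before substrate addition. Substrate is a single-forked duplex oligonucleotide (100 nM) labelled with fluorophore and quencher, with 2 mM ATP; helicase unwinding raises red fluorescence, read kinetically.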
Pol kappa inh-1: qHTS for Inhibitors of Polymerase Kappa | purified Pol kappa, fluorescent DNA synthesis assay, 10 min | DNA polymerase kappa (Homo sapiens), Q9UBT6 | 0.53% of 400,000 active | Potency, µM (titrated, usually from 107 µM), inactives show top-dose activity, negative = inhibition, hits mostly inhibitors; also: potency is read from the fitted curve at half-maximal effect; % is scaled to controls: 0 for no effect and ±100 for the full control effect
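Readout: fluorescence, taken kinetically at 0 and 10 min. Conditions: 10 nM Pol kappa, 15 min RT compound preincubation, 50 nM substrate final. Controls: enzyme-free buffer wells.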
Pol beta inh: qHTS Assay for Inhibitors of DNA Polymerase Beta; P06746; Pol beta primer extension/strand displacement, fluorescence kinetic; Potency, µM (top dose mostly 114 µM), without a hit: at the top dose activity change, negative = inhibition, usual class: inhibitors; 1.3% of 340,000 active; AID 485314, 2010; also: potency is read from the fitted curve at half-maximal effect; % is scaled to controls: 0 for no effect and ±100 for the full control effect
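Curves were derived by four-parameter Hill fits of normalized qHTS data. The kinetic fluorescent primer-extension read was taken at 0 and 10 min after 50 nM substrate, following a 15 min room-temperature preincubation of 10 nM enzyme with compounds.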
GALK confirm: Confirmation Assay for Inhibitors of Human Galactokinase (GALK) | purified GALK, Kinase-Glo ATP depletion luminescence | shares compounds with Pol eta inh-1 | AID 2015, 2009 | Potency, µM (highest dose often 115 µM), for inactives: top-dose activity, negative = inhibition, usual class: inhibitors | 70% of 150 active
GALK redox cs: Confirmatory Assay for Inhibitors of Human Galactokinase (GALK): Phenol-HRP redox assay counterscreen | Potency, µM (doses to about 115 µM), for inactives: at the highest dose activity change, negative = H2O2 signal, most hits filed as inhibitors | shares compounds with Pol eta inh-1 | Phenol red-HRP H2O2 redox cycling, absorbance 600 nm | 40% of 150 active | AID 2035, 2009
HEK293 viability: Secondary Assay for Inhibitors of Human Galactokinase (GALK): HEK-293 Cell Viability Assay; HEK-293 viability, ATP luminescence (CellTiter-Glo), 24/48 h; 10% of 170 active; shares compounds with Pol eta inh-1; Potency, µM (series often up to 46.1 µM), for the others: at the top dose activity change, negative = cytotoxicity, most hits filed as inhibitors; AID 2547, 2010; also: potency is read from the fitted curve at half-maximal effect; % is scaled to controls: 0 for no effect and ±100 for the full control effect
Pol kappa inh-2: qHTS for Inhibitors of Polymerase Kappa: Confirmatory Assay for Cherry-picked Compounds; shares compounds with Pol eta inh-1; 76% of 920 active; purified Pol-kappa, fluorescent strand-displacement substrate; AID 720501, 2013; Potency, µM, hits mostly inhibitors; also: potency is read from the fitted curve at half-maximal effect
Pol eta inh-2: qHTS for Inhibitors of Polymerase Eta: Confirmatory Assay for Cherry-picked Compounds; shares compounds with Pol eta inh-1; Pol eta primer extension, TAMRA/BHQ fluorescence, 10 min; Potency, µM, hits mostly inhibitors; 64% of 2,600 active; AID 720502, 2013; also: potency is read from the fitted curve at half-maximal effect
Numbers without * were called inactive; ? = inconclusive; · = no result given; [ ] = dose if it differs, or a comment. Unless noted, calls follow the shape of the dose curve; as a rule, active = well fitted curve in the direction sought with a large enough effect; inconclusive = small, poorly fitted or top-dose-only effect, or another doubt; inactive = no such curve, though single readings can be large; an effect the other way counts as inactive or inconclusive.

SMILES	Pol eta inh-1	Pol iota inh	PI5P4K alpha inh	WRN inhibitor	Pol kappa inh-1	Pol beta inh	Pol eta inh-2	others
C=CCN1C(=O)NC(=O)C(Cc2ccc(OC)c(OC)c2)C1=O (centres undefined)	8.9µM*	?	8	?	?	-3%	30*
Cc1noc(C)c1NC(=O)Nc1cccc2c1O[C@H](CN(C)C(=O)NC1CCCCC1)[C@@H](C)CN([C@H](C)CO)C2=O	-22%	27%	0	-8%	-1%	·	·
N#Cc1cc2c(nc1SCC(=O)Nc1ccc(F)c(Cl)c1)C1CCN2CC1	-1%	-4%	·	·	-22%	-7%	·
CCCCC(C)C(OC(=O)CC(CC(=O)O)C(=O)O)C(CC(C)CC(O)CCCCC(O)CC(O)C(C)N)OC(=O)CC(CC(=O)O)C(=O)O (centres undefined)	?	19%	-1	-1%[57.1 µM]	79µM*	?	76*
C[C@]12C[C@H](O)[C@@H](O)CC1=CCC1C2CC[C@@]2(C)C1CC[C@@H]2O (some centres undefined)	-4%	22%	1	8%	-1%	·	·
OC[C@@H]1O[C@H](OC2[C@@H](O)[C@@H](O)[C@@H](O)O[C@@H]2CO)[C@H](O)[C@@H](O)[C@@H]1OC1O[C@H](CO)[C@@H](O)[C@H](O)[C@@H]1O (some centres undefined)	·	·	·	·	16%[60.1 µM]	·	·
Cc1c(C=O)c2ccccc2n1Cc1ccccc1	-29%	26%	-3	?	-14%	21%	·
O=C(Nc1ccc(Oc2ccc(Cl)cc2)c(Cl)c1)c1cc(I)cc(I)c1O	?	?	-55*	-11%[11.6 µM]	-25%	6%	?	Pol kappa inh-2=13*
Nc1ccc2ccc3cccc[n+]3c2c1	?	3%	-20	-10%[11.6 µM]	-26%	4%	·
O=C(Cc1ccc(S(=O)(=O)N2CCCC2)s1)N1CCN(c2ccc(F)cc2)CC1	?	?	?	-2%[11.6 µM]	?	32µM*	85*
COC(=O)C[C@@](O)(CCC(C)(C)O)C(=O)O[C@@H]1C(OC)=C[C@]23CCCN2CCc2cc4c(cc2[C@@H]13)OCO4	·	·	·	·	13%[60.1 µM]	·	·
[O]=[Cd]	·	·	·	·	-5%[60.1 µM]	·	·
